The panel holds about 79,000 compounds, 15% with a hit somewhere; the sample as a whole holds those more often. A number with no mark means an inactive call. The source made the active and inactive calls. Rule as the data show it: active = growth inhibition above about 70%; inactive = the rest.

This assay can be described thus: NCI Yeast Anticancer Drug Screen. Data for the sgs1 mgt1 strain (AID 161).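 Also: 0% = growth of cultures given vehicle only.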 As to conditions: S. cerevisiae sgs1 mgt1 strain, at 50.0 µM, active compounds read high. In outline: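 Test agents were incubated with a DNA-repair-mutant yeast strain. Growth was then read and compared against vehicle-treated controls.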
As to `COC(=O)CC(C(C(=O)OC)C(=O)OC)N1C(=O)OCC1c1ccccc1` (stereo not given), the growth inhibition is -29.1%.
As for `ClCCOCCOc1ccccc1Cl`, the growth inhibition is -8.1%.
Turning to `O=c1c2ccccc2oc2cc([N+](=O)[O-])cc([N+](=O)[O-])c12`, the growth inhibition was -14.4%.
For the compound `Cc1ccc(S(=O)(=O)c2cc3ccccc3oc2=O)cc1`, the growth inhibition is -8.2%.
Turning to `Nc1ccc(Br)c(N)c1`, the growth inhibition was -5.35%.
In the case of `COC1=CC(=O)c2ccccc2C1(CCC=C(C)C)C1=NC(C)(C)CO1` (stereo not given), the growth inhibition is 7.75%.
As to `O=C(Nc1cccc(C(=O)NCCCO)c1)/C(=C/c1ccccc1)NC(=O)c1ccccc1`, the growth inhibition is 1.45%.
Consider `CC1(C)COC(c2ccc(CC(Cc3ccc(C4(C(C)(C)C)OCC(C)(C)CO4)cc3)C(=O)O)cc2)(C(C)(C)C)OC1`, for which the growth inhibition is 3.1%.
In the case of `CCN(CC)CCN(CCN(CC)CC)c1c(OC)cccc1OC`, the growth inhibition was 9.25%.
As for `CCOC(=O)NC(=O)c1cn(CCCCCCCCCCC(=O)NCCCN2CCN(CCCNC(=O)CCCCCCCCCCn3cc(C(=O)NC(=O)OCC)c(=O)[nH]c3=O)CC2)c(=O)[nH]c1=O`, the growth inhibition was -23.8%.
As for `CCCCN(CCCC)CC(O)c1cc(-c2ccc(C(F)(F)F)cc2)nc(-c2ccc(C(F)(F)F)cc2)c1` (stereo not given), the growth inhibition was 2.2%.
In the case of `C=CCCCCCCCCC(=O)NCCCN1CCOCC1` it was 93.5% (active).
The result for `CC1(C)OC(=O)C=C([O-])O1.CC1(C)OC(=O)C=C([O-])O1.CC[O-].CC[O-].[Ti+4]` reads 3.6%.
As for `CSc1nnc(SCc2nn3c(=O)cc(C)nc3s2)s1`, the growth inhibition was 0.4%.
With `CC1CCCN(C(=O)Nc2ccc([N+](=O)[O-])cc2)C1` (stereo not given), the growth inhibition is 61.9%.
With `CC(=O)OCCc1cccc(C)c1`, the growth inhibition is -4.8%.
On to `CCOC(=O)C(NC(=O)CC(C)C)(N1CCN(c2cc3c(cc2F)c(=O)c(C(=O)O)cn3C2CC2)CC1)C(F)(F)F` (stereo not given), for which the growth inhibition is -0.2%.
With `COc1cc2c(c([N+](=O)[O-])c1)NC(=O)CC(C)S2` (stereo not given), the growth inhibition is 21.9%.
Consider `CN(/N=C\c1ccc2ccccc2c1)C1=NCCN1`, for which the growth inhibition is -14.8%.
Turning to `S=c1c2ccccc2sn1-c1ccccc1`, the growth inhibition is 14.9%.
For the compound `c1cc2c3c(cccc3c1)N=S=N2`, the growth inhibition is 10.1%.
Take `Cc1cccc2nc(-c3ccccn3)n(CCc3ccccn3)c12`: the growth inhibition was 1.65%.
Take `N#CCC(=O)N1CCCC1`: the growth inhibition was -3.8%.
As to `CCC1([N+](=O)[O-])CC2C=CC1C2` (stereo not given), the growth inhibition was -26%.
For the compound `O=C1C=CC(CCCCCn2ccc(=O)[nH]c2=O)C(=O)N1` (stereo not given), the growth inhibition is 14.7%.
For the compound `COc1cc(C(=O)C(C=O)c2ccccc2)c([N+](=O)[O-])cc1OC` (stereo not given), the growth inhibition is 21.5%.
As for `O=C1CC(Cc2n[nH]c3c2CCC3)CC(=O)N1`, the growth inhibition is -10.2%.
In the case of `CCC(=O)/C=C/C1=C(C)CCCC1(C)C` it was 6.25%; in that of `CCc1nc(-c2ccccc2)nc2c1nc(-c1ccc(C)cc1)n2Nc1ccccc1`, -2.95%.
The result for `O=c1oc2ccccc2c2ccccc12` reads -16.5%; that for `CCOC(=O)C1CN(C)C(=O)C1=O` (stereo not given), 16.6%.
With `CCCCCC[C@@H](O)C/C=C\CCCCCCCC(=O)OCC(C)O` (stereo not given in full), the growth inhibition is 8.9%.
Regarding `OC1CCCCC1OC1CCc2ccccc2C1` (stereo not given), the growth inhibition was -5.25%.
The result for `O=[N+]([O-])c1cccc(C(O)(C(F)(F)F)C(F)(F)F)c1` reads 1.7%.
Turning to `Cc1ccc(S(=O)(=O)NC(=O)C2(Br)S(=O)(=O)OCCOS2(=O)=O)cc1`, the growth inhibition is 6.1%.
Consider `O=C(CCN1C(=O)NC(c2ccccc2)(c2ccccc2)C1=O)NCCN1CCOCC1`, for which the growth inhibition is 5.7%.
Turning to `C[N+]1=C(/C=C/Nc2ccc(Cl)cc2)C(C)(C)c2ccccc21`, the growth inhibition was -10.4%.
Take `Brc1c2ccccc2cc2ccccc12`: the growth inhibition was 25%.
For `COC(=O)c1cc(C)ncc1C#N`, the growth inhibition was -4.7%.
Turning to `COc1ccc(Nc2nc3c([nH]2)c(=O)n(C)c(=O)n3C)cc1`, the growth inhibition is -11.3%.

The record behind these values is PubChem BioAssay (NCI).
